Consider 60 compounds from PubChem BioAssay AID1259313 (Sanford-Burnham Center for Chemical Genomics, 2017).

Screen size: about 340,000 compounds; about 8,500 (2.5%) were called active. Only a selection was taken, and actives are over-represented in it overall. Values without a mark were called inactive.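 How the source made its calls: active means melting temperature shift of at least 10% of the positive control shift, at one fixed dose; inactive means the rest.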

In the experiment the test system is Glutamate receptor ionotropic, NMDA 3A (GRIN3A) ligand-binding domain. Kind of experiment: NR3A LBD thermal stabilization by compounds – biophysical, differential scanning fluorimetry, uHTS, primary screen (AID 1259313). The note with it: at 25 µM, active compounds read high, 0% = protein alone, 100% = glycine-bound protein. (In general: DSF heats the sample and reads unfolding from a dye or from intrinsic fluorescence.)
On to `Cc1ccc(-c2nn(-c3ccccc3)cc2/C=C2\SC(=S)N(CCCCCC(=O)O)C2=O)o1`, for which the Tm shift relative to glycine control was -394%.
Take `COc1cccc(NC(=O)c2cc(S(=O)(=O)N3CCc4ccccc43)cn2C)c1`: the Tm shift relative to glycine control is 1.72%.
With `CC(=O)Nc1ccc(CN2CCC(Oc3ccc(C(=O)N4CCCC4)cc3)CC2)cc1`, the Tm shift relative to glycine control is 0.37%.
Regarding `CCOC(=O)C1CCN(C(=O)COC(=O)C2CCN(S(=O)(=O)c3ccc4c(c3)OCCO4)CC2)CC1`, the Tm shift relative to glycine control is -0.43%.
Next, `Cc1cc([N+](=O)[O-])ccc1NC(=O)c1ccc(NC(=O)C(C)C)cc1`: 13.6% (active).
Next, `Cc1ccc2cc(C)c(N3CCC(C)CC3)nc2c1`: 3.71%.
For `C/C=C(/C)C(=O)O[C@@H]1c2cc3c(c4c2[C@@]2(CO4)C(=O)C(OC)=C(OC)C=C2C[C@@H](C)[C@H]1C)OCO3`, the Tm shift relative to glycine control was 0.32%.
Regarding `COc1cc(/C=C2/C(=O)ON=C2C)ccc1OCc1cccc(F)c1`, the Tm shift relative to glycine control is -26.4%.
On to `Cc1ccc(C(=O)Cn2cc([N+](=O)[O-])nc2C)cc1`, for which the Tm shift relative to glycine control was 2.36%.
Next, `COC(=O)c1cn(CC(=O)NCc2cccs2)c2ccccc12`: 11.7% (active); `O=C(CCNC(=O)Cn1ccc2ccccc2c1=O)NCCC1=CCCCC1`: -1.72%.
Consider `Cc1ccc(NC(=O)CSc2nn3c(=O)c(C)nnc3s2)cc1Cl`, for which the Tm shift relative to glycine control was -1.28%.
`O=C(Cn1nnc(-c2ccccc2)n1)N/N=C/c1ccc(-c2ccc(Cl)cc2)o1`: the Tm shift relative to glycine control was 384% (active).
Next, `Cc1nc2ccc(NC(=O)C3CCCCC3)cc2s1`: -3.66%; `O=C(NN1C(=O)C2C3C=CC(O3)C2C1=O)c1ccncc1` (stereo not given): 2.17%; `COc1ccc2[nH]cc(CCN3C(=O)c4ccc(C(=O)O)cc4C3=O)c2c1`: -2.98%.
As for `COc1cc(C(=O)NCCOC(=O)c2cccc(N(C)C)c2)cc(OC)c1OC`, the Tm shift relative to glycine control was 0.47%.
`Cc1ccc(S(=O)(=O)N2CCCCC2)cc1NC(=O)[C@@H]1CCCN1C(=O)c1cccs1`: the Tm shift relative to glycine control was -0.43%.
As for `O=C(Nc1ccccc1)c1cc2ccccc2[nH]1`, the Tm shift relative to glycine control was 20.5% (active).
As to `C#CCOCCOCCOCCNc1nc(N2CCN(C(=O)Cn3cc(CCCCN)nn3)CC2)nc(N2CCN(C(=O)[C@H](CCCCN)n3cc(CCC(=O)O)nn3)CC2)n1`, the Tm shift relative to glycine control was 1.78%.
Consider `O=C(Nc1ccc(Cl)cc1)c1cccc(OC(=S)N2CCOCC2)c1`, for which the Tm shift relative to glycine control is -0.47%.
Next, `CCOc1ccc(CN2CCN(Cc3ccc(C)o3)CC2CCO)cc1` (stereo not given): 1.84%; `COc1ccccc1CC(=O)Nc1ccc([N+](=O)[O-])cc1OC`: 10.2% (active); `CCCCCCCCCCOC(=O)Cn1c(COc2cccc(OC)c2)[n+](C)c2ccccc21`: 17.8% (active).
Turning to `COc1ccc(-c2cc(C(=O)n3cnc4ccccc43)c3ccccc3n2)cc1`, the Tm shift relative to glycine control was -1.16%.
As for `Cc1ccc(-c2nnc(-c3ccc(NC(=O)c4cccs4)cc3)o2)cc1`, the figure is 22.2% (active).
On to `FC(F)(F)c1nnc2ccc(N3CCN(c4ccccc4)CC3)nn12`, for which the Tm shift relative to glycine control was -3.49%.
Regarding `COc1ccccc1CNC(=O)CNC(=O)c1cn(-c2ccccc2OC)c(=O)c2ccccc12`, the Tm shift relative to glycine control was -0.54%.
On to `CCCc1cc(C(=O)Nc2ccc(Cl)cn2)cs1`, for which the Tm shift relative to glycine control was 0.69%.
As for `O=C(NCc1cccs1)c1ccc(CS(=O)Cc2ccccc2Cl)o1` (stereo not given), the figure is 0.47%.
For the compound `O=C(COC(=O)Cn1cnc2ccccc21)Nc1cccc2c1C(=O)c1ccccc1C2=O`, the Tm shift relative to glycine control was -5.74%.
As for `O=c1c2ccccc2nc2n1C(CSCc1cccc(C(F)(F)F)c1)CS2` (stereo not given), the figure is 16.1% (active); as for `COc1ccc(NS(=O)(=O)c2cc(C(=O)Nc3ccccc3C(=O)O)ccc2C)cc1`, 1.75%; as for `O=S(=O)(Nc1ccc2cn[nH]c2c1)c1ccccc1`, -1.96%.
On to `O=S(=O)(NCCCc1ccccc1)c1ccc(Br)cc1`, for which the Tm shift relative to glycine control is -5.32%.
With `CC(C)(C)C(=O)Nc1cccc(-c2ccc[nH]2)n1`, the Tm shift relative to glycine control was 11.2% (active).
For the compound `CCN(CC(=O)Nc1cc(Cl)ccc1C)C(=O)CN1C(=O)NC2(CCCC2)C1=O`, the Tm shift relative to glycine control is 0.97%.
As for `Cc1ccc(C(=O)NCC(=O)OCC(=O)Nc2cccc(S(=O)(=O)N3CCCC3)c2)cc1C`, the figure is -2.16%; as for `O=C(CCc1ccc(S(=O)(=O)N2CCOCC2)cc1)OCC(=O)c1ccc(Br)cc1`, -0.17%.
For the compound `O=C(Cn1c(-c2cscn2)nc2ccccc21)Nc1ccc(Cl)cc1`, the Tm shift relative to glycine control was -2.29%.
On to `NC(=O)c1ccsc1NC(=O)COC(=O)COc1ccc(C=O)cc1`, for which the Tm shift relative to glycine control was -1%.
In the case of `CC(C)NC(=O)CCCn1c(=S)[nH]c2cc3c(cc2c1=O)OCO3`, the Tm shift relative to glycine control was -1.68%.
In the case of `O=S(=O)(Nc1ncnc2sccc12)c1cccc(F)c1`, the Tm shift relative to glycine control is -0.96%.
For `NC(=O)c1c(Nc2nc3c(F)cccc3s2)sc2c1CCCC2`, the Tm shift relative to glycine control is 10.8% (active).
With `COc1cc(S(=O)(=O)N2CCN(C(=O)C3CC3)CC2)ccc1NC(C)=O`, the Tm shift relative to glycine control is 1.2%.
In the case of `Cc1csc(NC(=S)Nc2cccc(Cl)c2)n1`, the Tm shift relative to glycine control is 16.9% (active).
As for `CCN(c1ccccc1)S(=O)(=O)c1cccc(C(=O)NCc2ccccc2CN2CCOCC2)c1`, the figure is 2.34%; as for `Cc1cc(NS(=O)(=O)c2ccc(NC(=O)c3cccnc3)cc2)nc(C)n1`, -0.7%.
Take `O=C(/C=C/c1ccc2c(c1)OCCO2)c1ccc(O)cc1`: the Tm shift relative to glycine control is 13.4% (active).
In the case of `Cc1ccc(C)c(NC(=O)c2cc(-c3cc(C)cc(C)c3O)n[nH]2)c1`, the Tm shift relative to glycine control is 0.62%.
As for `Cn1c(SCc2ccc(F)cc2)nnc1-c1ccncc1`, the Tm shift relative to glycine control was 1.71%.
Next, `O=C(CSc1ccc(-c2ccco2)nn1)Nc1cccc(F)c1`: -2.4%.
As for `O=C(CC(c1ccccc1)c1ccccc1)NCC(O)c1ccc([N+](=O)[O-])cc1` (stereo not given), the figure is -6.68%; as for `CS(=O)(=O)N(Cc1ccccc1)c1ccc(C(=O)NN=C2CCCCCC2)cc1`, 0.85%; as for `CCOC(=O)c1ccc(NC(=O)c2c(NCc3ccccc3)[nH]c(=O)[nH]c2=O)cc1`, 14.9% (active).
On to `CCn1c(SCc2ccccc2)nc2cc(OC)c(OC)cc2c1=O`, for which the Tm shift relative to glycine control is -6.11%.
Turning to `COc1ccc(NC(=S)N2CCC(NC(=O)c3cccc(F)c3)CC2)cc1`, the Tm shift relative to glycine control was 1.82%.
For the compound `CCOC(=O)N/N=C/c1cn(Cc2ccccc2Cl)c2ccccc12`, the Tm shift relative to glycine control was -13.8%.
`C=C(C)COc1ccc(-c2n[nH]c(C)c2-c2ccccc2)c(O)c1`: the Tm shift relative to glycine control is 10.9% (active).
Consider `CC(C)=CCc1ccc(O)c(=O)cc1C(C)C`, for which the Tm shift relative to glycine control is -5.18%.
